What all share (settings): mRNA level, 48 h; actives raise or lower the signal
Read-out in assay [1]: growth arrest and DNA damage 45 (GADD45G), GADD45G (gene 10912)
The assay is described as follows: LTEA_HepaRG_GADD45G: Life Technologies and Expression Analysis (LTEA) Assay for growth arrest and DNA damage 45 (GADD45G) using HepaRG (AID 2283499). In outline: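 GADD45G transcript level by qRT-PCR (housekeeping-normalized: ACTB, GAPDH, POLR2A) after 48 h chemical treatment of a single HepaRG lot in serum-free induction medium; eight-point half-log series up to 100 uM in 0.5% DMSO, duplicates, up- or down-regulation scored.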

Read-out in assay [2]: Glutamate-cysteine ligase regulatory (GCLM), GCLM (gene 2730)
As to the kind of experiment: LTEA_HepaRG_GCLM: Life Technologies and Expression Analysis (LTEA) Assay for Glutamate-cysteine ligase regulatory (GCLM) using HepaRG (AID 2283500). In short, it runs like this:
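In this multiplexed HepaRG gene-expression assay, GCLM mRNA change after 48 h treatment (8 concentrations, max 100 uM) was scored against DMSO by bidirectional curve fitting.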

Read-out in assay [3]: Glutathione S-transferase M3 (GSTM3), GSTM3 (gene 2947)
The assay is described as follows: LTEA_HepaRG_GSTM3: Life Technologies and Expression Analysis (LTEA) Assay for Glutathione S-transferase M3 (GSTM3) using HepaRG (AID 2283501). In outline:
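GSTM3 transcript levels came from Fluidigm TaqMan qRT-PCR normalized to three housekeeping genes, fitted in both directions against DMSO. HepaRG cultures received chemicals for 48 h in serum-free induction medium (0.5% DMSO), 8 half-log concentrations up to 100 uM, duplicate.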

Read-out in assay [4]: Heat shock 70 kDa protein 1 (HSPA1A), gene 3303
The assay is described as follows: LTEA_HepaRG_HSPA1A: Life Technologies and Expression Analysis (LTEA) Assay for Heat shock 70 kDa protein 1 (HSPA1A) using HepaRG (AID 2283502). In short, it runs like this: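 An oxidative-stress marker readout: HepaRG cells treated 48 h in duplicate with an eight-point series (highest 100 uM) had HSPA1A mRNA quantified by TaqMan qRT-PCR. Activity was fitted in both directions using 0.5% DMSO as baseline.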

Read-out in assay [5]: Hypoxia-inducible factor 1-alpha (Homo sapiens) (UniProt Q16665)
The assay is described as follows: LTEA_HepaRG_HIF1A: Life Technologies and Expression Analysis (LTEA) Assay for Hypoxia-inducible factor 1 (HIF1A) Trancription factor using HepaRG (AID 2283503). In outline:
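Gain- or loss-of-signal HIF1A mRNA changes are fitted against a DMSO baseline. HepaRG cultures receive eight concentrations, highest 100 uM, for 48 h in serum-free induction medium with 0.5% DMSO.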

Read-out in assay [6]: 3-Hydroxy-3-Methylglutaryl-CoA Synthase 2 (HMGCS2), HMGCS2 (gene 3158)
The assay is described as follows: LTEA_HepaRG_HMGCS2: Life Technologies and Expression Analysis (LTEA) Assay for 3-Hydroxy-3-Methylglutaryl-CoA Synthase 2 (HMGCS2) using HepaRG (AID 2283504). In outline:
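Readout is HMGCS2 transcript by qRT-PCR, housekeeping-normalised (ACTB/GAPDH/POLR2A) and fitted bidirectionally against 0.5% DMSO. Differentiated HepaRG cells received chemicals 48 h, duplicate wells, eight half-log concentrations topping at 100 uM.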

Read-out in another assay: HGF (gene 3082)
The assay is described as follows: LTEA_HepaRG_HGF: Life Technologies and Expression Analysis (LTEA) Assay for Hepatocyte Growth Facto (HGF) using HepaRG (AID 2283505). In short, it runs like this:
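HGF transcript was quantified by TaqMan qRT-PCR against three housekeeping genes after 48 h treatment of HepaRG cells. Exposure ran in duplicate over eight half-log steps topping at 100 uM in 0.5% DMSO vehicle.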

Read-out in assay [7]: Insulin Like Growth Factor 1 (IGF1), IGF1 (gene 3479)
The assay is described as follows: LTEA_HepaRG_IGF1: Life Technologies and Expression Analysis (LTEA) Assay for Insulin Like Growth Factor 1 (IGF1) using HepaRG (AID 2283506). In outline: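 Endpoint: IGF1 mRNA change by qRT-PCR, housekeeping-normalized, fitted bidirectionally relative to 0.5% DMSO vehicle. Human HepaRG cells were treated 48 h in serum-free induction medium, eight half-log concentrations topping at 100 uM.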

Read-out in assay [8]: Intercellular Adhesion Molecule 1 (ICAM1), ICAM1 (gene 3383)
The assay is described as follows: LTEA_HepaRG_ICAM1: Life Technologies and Expression Analysis (LTEA) Assay for Intercellular Adhesion Molecule 1 (ICAM1) using HepaRG (AID 2283507). In outline: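 ICAM1 transcript levels measured by qRT-PCR, normalized to three housekeeping genes (ACTB, GAPDH, POLR2A), after 48 h chemical exposure of HepaRG cells. Duplicate eight-point half-log series from 100 uM in 0.5% DMSO; gain or loss fitted against vehicle.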

Read-out in assay [9]: Insulin-like growth factor-binding protein 1 (IGFBP1), IGFBP1 (gene 3484)
The assay is described as follows: LTEA_HepaRG_IGFBP1: Life Technologies and Expression Analysis (LTEA) Assay for Insulin-like growth factor-binding protein 1 (IGFBP1) using HepaRG (AID 2283508). In outline: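 Read-out is qRT-PCR transcript level normalized to three housekeeping genes, fitted in both directions against 0.5% DMSO. Differentiated HepaRG cells received eight half-log concentrations (top 100 uM) in duplicate for 48 h in serum-free induction medium.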

Read-out in assay [10]: Interleukin 6 (IL6), IL6 (gene 3569)
As to the kind of experiment: LTEA_HepaRG_IL6: Life Technologies and Expression Analysis (LTEA) Assay for Interleukin 6 (IL6) using HepaRG (AID 2283509). In outline: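 Changes in IL6 mRNA, up or down relative to 0.5% DMSO controls, were derived from concentration-response curves in human HepaRG cells treated for 48 h at up to 100 uM, with ACTB, GAPDH and POLR2A as normalizers.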

Read-out in assay [11]: Interleukin 6 Receptor (IL6R), IL6R (gene 3570)
The assay is described as follows: LTEA_HepaRG_IL6R: Life Technologies and Expression Analysis (LTEA) Assay for Interleukin 6 Receptor (IL6R) using HepaRG (AID 2283510).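 As to AC50: differentiated human HepaRG liver cells in serum-free induction medium.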 In short, it runs like this: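 In this HepaRG screen, test chemicals act on cells for 48 h at up to 100 uM (eight half-log points, duplicate wells). IL6R expression is quantified by qRT-PCR after normalization to ACTB, GAPDH and POLR2A, with DMSO as baseline.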

Read-out in assay [12]: Potassium channel subfamily K member 1 (KCNK1), KCNK1 (gene 3775)
As to the kind of experiment: LTEA_HepaRG_KCNK1: Life Technologies and Expression Analysis (LTEA) Assay for Potassium channel subfamily K member 1 (KCNK1) using HepaRG (AID 2283511). In outline: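 Human HepaRG cultures receive test chemicals for 48 h in 0.5% DMSO, top concentration 100 uM with half-log dilutions. Induction or suppression of KCNK1 mRNA relative to DMSO is derived by bidirectional fitting of qRT-PCR data.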

Read-out in assay [13]: Keratin 19 (KRT19), KRT19 (gene 3880)
The assay is described as follows: LTEA_HepaRG_KRT19: Life Technologies and Expression Analysis (LTEA) Assay for Keratin 19 (KRT19) using HepaRG (AID 2283512). In outline:
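KRT19 transcript measured by TaqMan qRT-PCR, referenced to three housekeeping genes, after HepaRG cells received test chemicals for 48 h. Eight half-log concentrations, top 100 uM, 0.5% DMSO vehicle; increases and decreases both fitted.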

Read-out in assay [14]: JUN Transcription Factor, JUN (gene 3725)
As to the kind of experiment: LTEA_HepaRG_JUN: Life Technologies and Expression Analysis (LTEA) Assay for JUN Transcription Factor using HepaRG (AID 2283513). In short, it runs like this: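 Gene-expression endpoint: JUN mRNA (qRT-PCR, normalized to three reference genes) in HepaRG cultures treated 48 h with chemicals, duplicate wells, 100 uM maximum with half-log dilutions; bidirectional fitting relative to 0.5% DMSO.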

Read-out in assay [15]: Lipoprotein lipase (LPL), LPL (gene 4023)
The assay is described as follows: LTEA_HepaRG_LPL: Life Technologies and Expression Analysis (LTEA) Assay for Lipoprotein lipase (LPL) using HepaRG (AID 2283515). In short, it runs like this:
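Concentration-response testing used half-log steps from 100 uM in 0.5% DMSO on human HepaRG cells, 48 h, duplicate wells. Phenobarbital 1 mM served as induction control; LPL mRNA was normalized to ACTB, GAPDH, POLR2A.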

Read-out in assay [16]: matrix metalloproteinase-10 (MMP10), MMP10 (gene 4319)
As to the kind of experiment: LTEA_HepaRG_MMP10: Life Technologies and Expression Analysis (LTEA) Assay for matrix metalloproteinase-10 (MMP10) using HepaRG (AID 2283517). In short, it runs like this:
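In differentiated HepaRG cultures kept in 0.5% DMSO, test chemicals act for 48 h over an eight-point range with a top dose of 100 uM. Expression is then quantified by TaqMan RT-PCR against ACTB, GAPDH and POLR2A.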

Read-out in the next assay: MYC, MYC (gene 4609)
The assay is described as follows: LTEA_HepaRG_MYC: Life Technologies and Expression Analysis (LTEA) Assay for MYC using HepaRG (AID 2283518). In short, it runs like this: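 MYC transcript changes, up or down relative to 0.5% DMSO, from TaqMan qRT-PCR normalized to three housekeeping genes. Human HepaRG cultures received chemicals for 48 h at eight half-log concentrations up to 100 uM, in duplicate.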

Read-out in assay [17]: Lipase C (LIPC), LIPC (gene 3990)
As to the kind of experiment: LTEA_HepaRG_LIPC: Life Technologies and Expression Analysis (LTEA) Assay for Lipase C (LIPC) using HepaRG (AID 2283514). In outline: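 In this multiplexed gene-expression screen, human HepaRG cultures received test chemicals for 48 h across eight concentrations with 100 uM highest, in duplicate. Values reflect LIPC mRNA induction or suppression versus DMSO vehicle, from normalized qRT-PCR.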

“And” between values parts separate entries of the source, which are not always exact repeats. Equal values may be shown once. The source holds several records for some structures; these can differ, active in one and inactive in another. The source made the active and inactive calls. The calls were made as follows: active = hit-call score of the fitted dose curve at least 0.9, where 1 is the maximum; inactive = score below 0.9.

Sequence of Hypoxia-inducible factor 1-alpha (Homo sapiens) (Q16665 whole entry, looked up): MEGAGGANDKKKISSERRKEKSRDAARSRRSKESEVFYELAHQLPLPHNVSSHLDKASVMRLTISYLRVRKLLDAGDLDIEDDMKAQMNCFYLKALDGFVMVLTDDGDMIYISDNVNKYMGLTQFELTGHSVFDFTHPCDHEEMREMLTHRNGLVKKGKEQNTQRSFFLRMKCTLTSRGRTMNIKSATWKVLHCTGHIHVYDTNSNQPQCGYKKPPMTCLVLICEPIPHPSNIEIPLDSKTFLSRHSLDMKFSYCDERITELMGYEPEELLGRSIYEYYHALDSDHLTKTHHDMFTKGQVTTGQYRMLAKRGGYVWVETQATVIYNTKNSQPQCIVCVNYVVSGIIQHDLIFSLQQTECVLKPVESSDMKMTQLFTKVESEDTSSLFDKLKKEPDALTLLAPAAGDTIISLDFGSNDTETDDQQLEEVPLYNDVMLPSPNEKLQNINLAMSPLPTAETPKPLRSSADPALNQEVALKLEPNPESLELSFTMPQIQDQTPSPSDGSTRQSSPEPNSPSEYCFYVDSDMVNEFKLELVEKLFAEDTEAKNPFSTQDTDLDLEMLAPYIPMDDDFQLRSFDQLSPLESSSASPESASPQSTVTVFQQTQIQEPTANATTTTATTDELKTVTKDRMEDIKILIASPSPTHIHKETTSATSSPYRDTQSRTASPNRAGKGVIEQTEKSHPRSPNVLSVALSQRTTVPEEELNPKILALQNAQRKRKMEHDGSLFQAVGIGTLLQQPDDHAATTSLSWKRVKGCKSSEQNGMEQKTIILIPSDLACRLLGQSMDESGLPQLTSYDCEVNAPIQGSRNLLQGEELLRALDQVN

Broadly, the AC50 is the midpoint of the concentration-response curve, whichever way the signal moves. With `CCOC(=O)C(C)Oc1ccc(Oc2cnc3cc(Cl)ccc3n2)cc1` (configuration not stated), the outcome in assay [1], in [2], in assay [3], in assay [4], in assay [5] and in assay [6] was inactive. For the same compound, the result (with HGF (gene 3082); in assay [8]; in assay [9]; in [10]; in assay [11]; in assay [12]) was inactive. Besides, the outcome in assay [13] is “inactive”; in assay [14], “inactive”; in assay [15], “inactive”; in [16], “inactive”; with MYC, MYC (gene 4609), “inactive”. The AC50 in assay [7] was 1.06 µM (active).

Consider `CCCN(CCC)c1c([N+](=O)[O-])cc(C(F)(F)F)c(N)c1[N+](=O)[O-]`, for which the compound was called inactive (in assay [1]; in assay [3]; in assay [5]; in the assay with HGF (gene 3082); in [8]; in assay [9]). The outcome in assay [10], in assay [11], in assay [12], in assay [13], in [14] and in assay [15] was inactive. Also, in assay [16], the compound was classed as inactive. The AC50 is 28.6 µM (active) in [2]; 50 µM (active) in assay [4]; 33.3 µM (active) in assay [6]; 22.7 µM (active) in assay [7]; 50 µM (active) in the assay with MYC, MYC (gene 4609).

Regarding `S=C(S)NCCNC(=S)S.[Mn+2].[S-]C([S-])=NCCN=C([S-])[S-].[Zn+2]`, the concentration at half-maximal activity (AC50) in [1] is 3.67 µM (active) and 2.31 µM (active) and 3.97 µM (active); in assay [2], 25 µM (active); in assay [3], 0.827 µM (active); in assay [4], 1.21 µM (active) and 4.71 µM (active); in assay [5] it was 1.63 µM (active); with HGF (gene 3082), 3.68 µM (active) and 9.89 µM (active). Moreover, the AC50 in assay [7] was 1.35 µM (active) and 1.45 µM (active) and 2.57 µM (active); in [8], 1.8 µM (active) and 2.09 µM (active) and 2.17 µM (active); in [9] it was 56.2 nM (active) and 104 nM (active) and 174 nM (active); in assay [10], 1.73 µM (active) and 1.92 µM (active) and 2.15 µM (active); in [11] it was 1.55 µM (active) and 1.5 µM (active) and 1.32 µM (active); in assay [13], 5.39 µM (active) and 11.4 µM (active). Also, the AC50 is 1.36 µM (active) and 1.75 µM (active) in [14]; 1.21 µM (active) and 1.2 µM (active) and 1.48 µM (active) in [17]; 1.11 µM (active) and 1.17 µM (active) and 2.99 µM (active) in assay [15]; 846 nM (active) and 655 nM (active) in [16]; 4.59 µM (active) and 3.61 µM (active) with MYC, MYC (gene 4609). Further, the result (in [2]; in [3]; in assay [4]; in [5]; with HGF (gene 3082); in [12]) was inactive. Also, the outcome was “inactive” in assay [13]; “inactive” in assay [14]; “inactive” with MYC, MYC (gene 4609).

Values taken from PubChem BioAssay (EPA / NIEHS).
